Out of some 48,000 compounds screened, about 13,000 (27%) showed an effect of 50% or more. Some of the results follow.
Tested on: Wolbachia pipientis
Experiment: Anti-Wolbachia Cell-Based Screen
Type: functional
Set-up: scale not given: in the data most compounds retested in dose-response had high values
Settings: 5 µM

Compound | Percent Effect
CCN(CC(=O)NC(C)C)S(=O)(=O)N1CCCCC1C (configuration not stated) | -3.982%
CCN1Cc2cc(F)ccc2N(CC(O)C(F)(F)F)CCC1=O (configuration not stated) | 105.6%
Cc1nnc(N2CCCC(C(=O)c3cccc(Cl)c3)C2)o1 (configuration not stated) | -20.06%
CCOC(=O)Cn1ccc2cc(NC(=O)N3CCSCC3)ccc21 | -0.3314%
O=C(Cc1csc(-c2ccccc2Cl)n1)NCc1cccc(C(=O)O)c1 | 96.86%
O=C(CSc1ccccc1Cl)NS(=O)(=O)c1ccc2c(c1)OCCO2 | 0.8211%
O=C(Cc1cnc(-c2c(Cl)cccc2Cl)s1)N1CCOCC1 | 134.1%
CCn1ccnc1CN(C)c1cc(N(C)C)ncn1 | 12.61%
COc1cc(C(C)NCc2ncccc2C)ccc1SC(F)F (configuration not stated) | -24.97%
Cn1ccnc1CN1CCN(CC(=O)NCc2cccs2)CC1 | 99.27%
COCCN1C(=O)CCC12CCN(C(=O)CNC(C)=O)CC2 | 102.7%
O=C(NCCC(=O)N1CCCc2ccccc21)c1ccc(F)cc1F | 138.5%
Nc1cnc(-c2cccc3ccnn23)cn1 | -6.103%
Cc1nc(C(C)(C)NCc2nnc(C(C)C)o2)sc1C | -6.227%
Cc1cc2cc(C(=O)N3C[C@H](O)[C@]4(CCCO4)C3)ccc2o1 | 113.6%
O=C(CSCc1ccncc1)N(Cc1ccsc1)C1CC1 | 10.91%
Cc1c(C(=O)N(CCN(C)C)Cc2ccccn2)oc2ccccc12 | -10.28%
CCc1nc(C)c(C(C)N(C)CCc2ccccn2)s1 (configuration not stated) | 10.86%
CN(C)CCCn1ccc(-c2cccc(-c3cncnc3)c2)n1 | -27.48%
CCOC(=O)C1CSCCN1C(=O)c1ccc(-n2nc(C)cc2C)cc1 (configuration not stated) | 16.86%
CNC(=O)c1nc(CN2CCOC(Cc3ccc(F)cc3)C2)no1 (configuration not stated) | -1.093%
CCN1CCn2c(C)cnc2C12CCN(C(=O)Cc1ccccc1)CC2.O=C(O)C(F)(F)F.O=C(O)C(F)(F)F | 97.89%
Clc1ccc2cccnc2c1CN1CCCC(Cn2cncn2)C1 (configuration not stated) | -4.204%
Cc1n[nH]c(C2CN(C(=O)c3scnc3C)CCO2)n1 (configuration not stated) | -53.57%
CN(CCCc1cc(-c2cccc(F)c2)n[nH]1)C(=O)Cn1cncn1 | -5.082%
Cc1cc(C)c(CNC(=O)N2CCN(c3cnccn3)CC2)c(=O)[nH]1 | -4.919%

Compound | Percent Effect
COC(=O)c1cccc(CN(C)C(C)c2ccccn2)c1 (configuration not stated) | 109%
c1cnnc(N2CCCC2CNCc2nnc(C3CC3)o2)c1 (configuration not stated) | -1.218%
Cc1cccc(C(C(=O)NCCCc2ccccn2)N(C)C)c1 (configuration not stated) | 0.3434%
CS(=O)(=O)NC[C@H]1OC[C@H]2CN(CCc3ccccc3)CC[C@H]21.O=C(O)C(F)(F)F | 87.13%
CCCC(=O)N1CCCN(C(=O)Nc2ccc(C)s2)CC1 | 4.138%
CN(Cc1ccccc1F)C(=O)c1cc(Cl)c[nH]1 | 92.86%
CCc1nc(CN(C)C(=O)c2cc(NC(C)=O)ccc2Cl)no1 | -10.82%
CN1C(=O)CCC12CCCN(C(=O)c1ccncc1F)C2.O=C(O)C(F)(F)F (configuration not stated) | 113.9%
COc1ccc(Cc2nnc3n2N=C(C(C)(C)C)CS3)cc1 | 3.244%
Cc1noc(C(C)Nc2ccc(N3CCOCC3)cc2C)n1 (configuration not stated) | 200.3%
Cc1ccc(C(=O)N2CCC(c3nccn3C(C)C)CC2)c(=O)[nH]1 | 4.246%
O=C(O)c1ccc(C2CCCN(C(=O)c3ccc[nH]3)C2)cc1 (configuration not stated) | 96.47%
Cc1ccc(S(=O)(=O)N2CCC3(CC(C(=O)NCC4CC4)=NO3)C2)cc1 (configuration not stated) | -17.63%
CCOC(CC)C(=O)NCc1ccnc(Oc2ccc(F)cc2)c1 (configuration not stated) | -12.82%
COc1ccc(-c2n[nH]cc2CN(C)Cc2nccn2C)c(F)c1 | -1.077%
CS(=O)(=O)CCC(=O)Nc1ccsc1 | -22.38%
COC(=O)N1CCN2C[C@H](CO)[C@@H](c3ccccc3)[C@H]2C1 | 95.68%
Cc1cncc(C2CCCN(C(=O)c3ccc(C)[nH]c3=O)C2)n1 (configuration not stated) | 1.082%
Fc1ccc(CN2CCCC3(CCN(Cc4ncc[nH]4)C3)C2)cc1F (configuration not stated) | 2.586%
COc1cccc(S(=O)(=O)N2CCC(O)(CN(C)C)C2)c1 (configuration not stated) | -4.6%
CC(C)Oc1ncccc1CNC(=O)N1CCOCC1 | 12.39%
CS(=O)(=O)c1ccc(NC(=O)CSC(F)(F)F)cn1 | 0.5317%
CS(=O)(=O)N1CCN(C(=O)c2cnn3c2OCCC3)CC1 | 124.7%
Cn1nnnc1SCCNC(=O)c1c[nH]nc1C1CCCCC1 | -16.51%
Cc1noc(C)c1CCC(=O)N1CCN(CCn2cncn2)CC1 | -13.84%
Cc1nc2c(c(N3CCC(CN4CCCC4=O)CC3)n1)CCNCC2 | -1.611%

Compound | Percent Effect
COc1cc(Br)c(CNc2ccn(CCC(N)=O)n2)cc1OC | -66.5%
CCCc1cc(C(=O)N2CCCC(n3ccnc3C)C2)[nH]n1 (configuration not stated) | -7.935%
CNC(=O)C1CCN(C(=O)c2cccn2Cc2cccs2)CC1 | 0.5999%
N#Cc1ccccc1OCCN1CCCC(c2noc(C3CC3)n2)C1 (configuration not stated) | 29.76%
CCNC(=O)C1CCN(Cc2csc(-c3ccc(C)o3)n2)CC1 | 8.641%
CC1CCN(C(=O)Cc2ccc(S(=O)(=O)C(F)F)cc2)CC1 | 3.078%
OC[C@@H]1CCCN1c1ccc(-c2nc(COc3ccccc3)no2)cn1 | -5.727%
CCN(CC)[C@H]1COC[C@@H]2CN(Cc3cnn(C)c3)C[C@@H]21 | 13.67%
OCCN(Cc1cccnc1)c1cnc2ccccc2n1 | -10.33%
CCN1CCn2c(C)cnc2C12CCN(C(=O)C(C)C)CC2.O=C(O)C(F)(F)F.O=C(O)C(F)(F)F | 108.7%
CSc1ccccc1NC(=O)CCC(=O)N(C)C1CCN(C)CC1 | 6.723%
CC(C)c1nnc2n1CCN(C(=O)c1ccc(OCC3CC3)nc1)C2 | -21%
CCOc1cc(/C=C/c2ncc(C(=O)O)s2)cc(Br)c1O | 111.7%
CN(Cc1ccccc1OC(F)(F)F)C(=O)C1CC1 | 0.731%
CN1CCN(Cc2ccccc2Oc2cncc(C(N)=O)n2)CC1 | 7.262%
O[C@H]1CN(c2nc(-c3ccccc3)no2)C[C@@H]1N1CCOCC1 | 10.35%
COCCC(=O)N1CCCC1c1nccnc1Nc1ncccn1 (configuration not stated) | 132.2%
CN(C)CCN(Cc1cccnc1)C(=O)c1ccn(-c2ccccc2)n1 | 1.059%
O=C(NCCN1CCOCC1)c1ccnn1-c1ccc2ccccn12.O=C(O)C(F)(F)F | -0.1496%
O=C(Cc1ccsc1)N1CCn2cc(CN3CCCC3)nc2C1 | -4.915%
COC1CCN(C(=O)C2CCCC2)CC(=O)N(C)c2ccccc21 (configuration not stated) | 111%
CCC1(CC)C(=O)NC(=O)N=C1Nc1ccc(C)cc1 | 121.1%
COc1ccc(OC)c(C(O)CNC(=O)Nc2ccc(F)cc2F)c1 (configuration not stated) | 81.01%
COc1cccc2[nH]cc(CCNC(=O)N3CCCC3CO)c12 (configuration not stated) | -6.356%
CNC(=O)c1cc2c(nc1N(C)C)CCN(S(=O)(=O)N(C)C)CC2.O=C(O)C(F)(F)F | -4.998%
Cc1cccc(O[C@H]2COCCN(C3CCOCC3)C2)n1 | -0.8542%

Compound | Percent Effect
COCC(=O)N[C@H](C(=O)NC(C)c1cc(C)ccc1C)C(C)C (some centres not stated) | -5.803%
Cn1cc(CCNC(=O)NC2CCS(=O)(=O)C2)cn1 (configuration not stated) | -13.02%
CCOC(=O)NC(CNC(=O)c1cn(C)cn1)CC(C)C (configuration not stated) | -4.121%
Cc1nc2c(c(=O)n1C)CN(C(=O)C1CCN(C(=O)C3CCC3)CC1)C2 | -3.258%
CCn1cc(C(=O)N2CCCN(c3cccnn3)CC2)c2ccccc21 | -8.81%
CS(=O)(=O)NC[C@@H]1OC[C@H]2CN(C(=O)c3cnccn3)CC[C@H]21 | -5.14%
CCC(CNC(=O)NC1CCN(C)CC1)Oc1ccccc1Cl (configuration not stated) | 5.674%
COc1coc(CN2CCCC3(CCC(=O)N(C4CC4)C3)C2)cc1=O (configuration not stated) | 7.748%
O=C([C@H]1C[C@H]2OCC[C@H]2N(CC2CC2)C1)N1CCCC1 | -0.02998%
Cc1ccc(C(=O)N2CCCC(C(=O)N3CCCCC3)C2)c(O)c1 (configuration not stated) | -5.568%
Cc1ccccc1Cc1nc(CSc2nnc(N)n2C)no1 | 3.092%
Cc1cc(C)n(-c2cncc(N3CCN(C(=O)CN(C)C)CC3)n2)n1 | -21.39%
Cc1cc(C(=O)NCc2ccc(F)cc2)c2c(C3CCCN3)noc2n1 (configuration not stated) | 101.4%
Cn1ccc2c(C(=O)N3CCN(C(=O)C4CCCC4)CC3)cccc21 | 117.3%
O=C(NCc1ccccn1)N(Cc1ccc(F)cc1F)C1CC1 | -2.472%
CC(C)NC(=O)CCNC(=O)CCc1cc(Br)cs1 | -10.2%
CN(C)c1ccccc1C(=O)N1C[C@@H](CN2CCC(O)CC2)[C@@H](CO)C1 | -115.2%
Cc1nnc(NC(=O)NCc2ccnc(N(C)C)c2)s1 | 99.1%
CCOC(=O)NCCC(=O)NCc1ccnc(Oc2ccc(F)cc2)c1 | 11.47%
CCc1c(C(=O)O)nnn1-c1cccc(C)c1C | 95.29%
O=C(Nc1ccc(-c2csnn2)cc1)N1CC[C@H](O)C1 | -5.302%
CNc1cc(C)nc(N2CCC3(CC2)[C@H](O)C[C@@H]3OC)n1 | 12.2%
O=C(N1CCOCC1)N1CCc2ncnc(Oc3cccnc3)c2CC1.O=C(O)C(F)(F)F | 0.6158%
CN(CC1COc2ccccc2O1)C(=O)C1=NN(C)C(=O)CC1 (configuration not stated) | -4.029%
